Most compounds without a hit are left out; they make up all but 5.2% or so of the library.
ALR inh: inhibitors of human ALR sulfhydryl oxidase, primary screen, biochemical, H2O2 detection, HRP-luminol luminescence, single point | FAD-linked sulfhydryl oxidase ALR (Homo sapiens), P55789 | purified ALR, DTT oxidation | inhibition, % (concentration not given with the values) | 3.8% of 290,000 active | AID 485317, 2010;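 active means mean replicate inhibition above about 79%, with every replicate also reaching it, limit read from the data; inconclusive means only one of the two criteria met; inactive means mean below limit and not every replicate reaching it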
Target sequence (P55789 whole entry, looked up): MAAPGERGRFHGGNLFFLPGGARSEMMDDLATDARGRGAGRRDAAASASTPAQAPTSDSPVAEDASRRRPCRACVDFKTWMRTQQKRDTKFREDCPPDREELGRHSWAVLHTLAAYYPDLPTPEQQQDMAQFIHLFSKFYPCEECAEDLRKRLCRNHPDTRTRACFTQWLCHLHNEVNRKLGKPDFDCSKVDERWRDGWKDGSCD
M18AAP inhibitor: PfM18AAP inhibitors, malaria aminopeptidase, primary screen, biochemical, QFRET, recombinant enzyme; M18 aspartyl aminopeptidase (Plasmodium falciparum 3D7); H-Glu-NHMec fluorogenic cleavage; inhibition, % at 7.35 µM; 1.2% of 290,000 active; AID 1822, 2009;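 active means inhibition above the campaign mean inhibition over all tested compounds plus 3 SD, cut at about 28% in these data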;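 further: 0% = plate median of test compound wells and 100% = 2 mM ZnCl2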
APOBEC3A inh: APOBEC3A ssDNA deaminase inhibitors, primary screen, selectivity assay for APOBEC3G inhibitor project, biochemical, FAM/TAMRA oligo cleavage fluorescence; DNA dC->dU-editing enzyme APOBEC-3A (Homo sapiens), P31941; recombinant A3A, FAM/TAMRA ssDNA deamination fluorescence; inhibition, % at 20 µM; 0.41% of 330,000 active; AID 493011, 2011;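 active means at least 40% inhibition at 20 µM here, with at most 30% in a related deaminase screen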;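 further: plate controls were A3A with DMSO for no effect and wells lacking A3A enzyme for full effect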
Target sequence (P31941 whole entry, looked up): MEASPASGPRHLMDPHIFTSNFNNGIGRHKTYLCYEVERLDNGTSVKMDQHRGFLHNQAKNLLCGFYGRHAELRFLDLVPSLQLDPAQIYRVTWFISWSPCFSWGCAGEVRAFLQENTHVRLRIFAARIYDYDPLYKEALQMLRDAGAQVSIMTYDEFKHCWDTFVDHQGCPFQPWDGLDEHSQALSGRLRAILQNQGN
APOBEC3G inh: APOBEC3G DNA deaminase inhibitors, primary screen, biochemical, fluorescence, single-stranded DNA substrate, uHTS. recombinant A3G, ssDNA deamination FAM/TAMRA fluorescence. inhibition, % at 20 µM. DNA dC->dU-editing enzyme APOBEC-3G (Homo sapiens), Q9HC16. 0.28% of 330,000 active;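 active means inhibition of at least 40% at 20 µM, with no more than 30% in the related APOBEC3A deaminase screen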;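 further: plate controls were DMSO wells with A3G for no effect and wells lacking A3G enzyme for full effect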
Yeast superoxide: reduction of superoxide in aged yeast, primary screen, HTS. 0.18% of 330,000 active. superoxide response (% of plate mean), % at 10 µM. S. cerevisiae aged cells, superoxide DHE fluorescence; active compounds read low. AID 2690, 2010;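 active means superoxide response under a set limit, about three screen SD below normal, cut at about 65% in these data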;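 further: yeast aged for seven days with compound at 30 °C before DHE staining; 100% = average MFI of all compound-treated wells on the plate with controls excluded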
CendR NRP1 mod: modulators of CendR peptide binding to NRP-1, primary screen, biochemical, fluorescence polarization, uHTS; FAM-RPARPAR peptide binding to NRP-1; inhibition, % at 25 µM; 0.85% of 360,000 active; Neuropilin-1 (Homo sapiens), O14786;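 active means inhibition or corrected inhibition above about 18%, plus a signal ratio from 0.5 to 1.5, limit read from the data, passing the limit was not always enough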
Starred values were filed as active, the others as inactive; ? = inconclusive; / = no result shown.

SMILES	ALR inh	M18AAP inhibitor	APOBEC3A inh	APOBEC3G inh	Yeast superoxide	CendR NRP1 mod
O=S(=O)(Nc1ccc(N2CCOCC2)cc1)c1ccccc1	99*	19	-5	-4	97	14
CCCCC(=O)Nc1ccc2c(c1)nc1n2CCSC1	99*	-13	-1	-1	101	-10
COc1ccc(/C=N/NC(=O)c2ccoc2C)cc1O	99*	-14	-1	2	100	-6
Cn1c(=O)c2c(-c3ccccc3)n(-c3ccccc3O)cc2n(C)c1=O	-13	12	-4	-4	104	-4
CCOc1ccc(NC(=O)CN2C(=O)C(C)SC(C)C2=O)cc1 (stereo not drawn)	33	-3	-6	-3	106	25*
O=C(NNC(=O)c1ccc(Br)o1)c1ccc(NC(=O)c2ccccc2)cc1	50	2	1	-2	111	-1
CC1CCc2nc(/C(C#N)=C/c3cccnc3)sc2C1 (stereo not drawn)	97*	-5	0	-2	108	0
c1ccc(CC2CCN(c3nnnn3-c3ccccc3)CC2)cc1	-6	4	1	-1	114	-1
O=C(NCc1ccccc1)c1nnc(CS(=O)(=O)c2ccccc2)o1	5	-9	-5	-3	104	4
COc1ccc(C(C)C)cc1-c1cc(C(=O)NCc2cccc(C(F)(F)F)c2)[nH]n1	/	/	/	/	/	21*
CCN1CCCc2cc(CN(CCN3CCOCC3)C(=O)Nc3ccc(C)c(C)c3)ccc21	99*	15	-2	-6	105	1
COc1ccccc1-n1cnc2cc(NCc3ccccc3O)ccc21	98*	5	6	1	98	8
COc1ccc(Cl)cc1NC(=O)CSc1nc(NS(=O)(=O)c2ccccc2)cc(=O)[nH]1	/	5	0	-7	/	7
CCN(CC)c1ccc(/C=N/NC(=O)C(O)c2ccccc2)cc1 (stereo not drawn)	100*	5	-8	-2	99	0
O=C(NCc1cccnc1)[C@@H]1CC=C[C@@H]2CCN(Cc3ccccc3)C(=O)[C@@H]21	-3	/	3	17	110	32*
O=C(CSc1nc2c(cnn2-c2cccc(Cl)c2)c(=O)[nH]1)NCCC1=CCCCC1	29	/	0	-5	61*	-3
COc1cccc(N2CCN(c3ccc4nnc(CCC(=O)Nc5ccc(F)cc5F)n4n3)CC2)c1	39	1	-3	-1	101	-7
O=C(Oc1ccc(/C=N/O)cc1)c1ccccc1Cl	99*	5	1	-1	95	1
CC(=O)Nc1ccc(NC(=O)CSc2ncc(C(=O)Nc3ccccc3)c(=O)n2C)cc1	99*	/	-3	-6	109	-11
COc1ccc([N+](=O)[O-])cc1NC(=O)C(C)NNC(=O)c1cccc([N+](=O)[O-])c1 (stereo not drawn)	1	/	-1	-2	85	4
CC(=O)c1cc2ccc(O)cc2oc1=O	/	5	5	-4	82	13
O=S(=O)(Nc1ccc2c(c1)nc1n2CCN(Cc2ccccc2)C1)c1ccc(Cl)cc1	-3	-9	2	13	103	-47
COc1ccc(N2CCN(C(C)C(=O)N(C)Cc3ccccc3)CC2)cc1 (stereo not drawn)	96*	0	-6	-9	106	9
CC(C)(C)c1ccc(C(=O)NC(=S)Nn2cnnc2)cc1	-2	55*	-5	0	121	3
Cc1sc(NC(=O)CSc2nnc(C)c(=O)[nH]2)c(C#N)c1C	98*	26	-5	-5	97	1
SMILES	ALR inh	M18AAP inhibitor	APOBEC3A inh	APOBEC3G inh	Yeast superoxide	CendR NRP1 mod
COC/C=C/C1=CC2=CC(=O)C(C)(OC(=O)c3cccs3)C(=O)C2=CO1 (stereo not drawn)	15	/	20	8	99	/
Cc1ccc(C(=O)NNC(=S)NC(=O)c2ccccc2)cc1	29	/	0	-3	203	-9
CCOC(=O)c1ccc(NC(=O)c2cc(OC)c(OC)c(OC)c2Br)cc1	-17	-6	2	-10	92	9
CC(=O)Nc1ccc(S(=O)(=O)Nc2nc3ccccc3nc2Nc2ccc(C(=O)O)c(O)c2)cc1	98*	/	56	47	113	15
Cc1ccc(-n2c(SCC(=O)Nc3ccc4c5c(cccc35)CC4)nc(O)c(C)c2=O)cc1	99*	-9	2	-2	105	0
CCOc1ccc(C(=O)Nc2nnc(C3=COCCO3)o2)cc1	4	14	-3	-6	97	-9
O=C(NNC(=O)c1cccc2ccccc12)c1ccccc1O	11	21	-4	-6	88	1
Brc1cnc(N2CCCC2)nc1N1CCOCC1	-4	-2	0	0	100	10
COc1ccc(NC(=O)CSc2nc3[nH]c(=O)[nH]c(=O)c3s2)cc1OC	99*	1	-3	-4	107	2
COc1ccccc1OCc1ccc(C(=O)NC2CCCCC2)o1	5	0	-1	-9	96	8
COC(=O)[C@H]1C[C@@H]1[C@H](NC(=O)c1cccnc1)c1ccccc1	-12	/	-4	-13	97	8
Cc1ccc(C(=O)CSc2nc(N)cc(=O)[nH]2)cc1	99*	1	2	2	97	8
O=C(O)CN1C(=O)/C(=C\c2cccc(OCc3ccc(Cl)cc3)c2)SC1=S	97*	4	0	-1	102	-62
O=C(NN1C(=O)/C(=C/c2cccc(O)c2)SC1=S)c1ccccc1O	99*	10	-2	-3	84	-9
CCOc1ccc(-n2c(=O)c3c(C)c(C)sc3n(CC(=O)NCc3ccco3)c2=O)cc1	/	-4	2	0	81	-4
COc1cc(CNn2c(C)n[nH]c2=S)cc(Cl)c1OCc1ccccc1	56	-3	-4	-8	94	12
CCC1CCCCN1C(=O)CSc1nc(N)c(NC(=O)c2ccco2)c(=O)[nH]1 (stereo not drawn)	85*	9	-2	-11	97	-1
Cc1ccc(S(=O)(=O)/N=C2\C=C(Nc3ccc(O)cc3)C(=O)c3ccccc32)cc1	26	/	-1	-5	112	10
Cc1cc(Br)cc(Br)c1OCC(=O)NNC(=O)c1ccoc1C	2	10	-6	-3	99	4

Source: PubChem BioAssay
